Measurements published in PubChem BioAssay AID485317 (Broad Institute, 2010).
Several values for one entry are separate records, joined by “and”; a condition that tells them apart may be missing. Identical values can stand only once. The campaign covered roughly 290,000 compounds. About 11,000 (3.8%) were called active.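 The calls were made as follows: active = mean replicate inhibition above about 79%, with every replicate also reaching it (limit read from the data); inconclusive = only one of the two criteria met; inactive = mean below limit and not every replicate reaching it.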 Only a selection was taken, and actives are over-represented in it overall. More than one record can exist for a structure, and the calls need not agree.

Target: FAD-linked sulfhydryl oxidase ALR (Homo sapiens) (UniProt P55789)
Sequence (P55789 whole entry, looked up): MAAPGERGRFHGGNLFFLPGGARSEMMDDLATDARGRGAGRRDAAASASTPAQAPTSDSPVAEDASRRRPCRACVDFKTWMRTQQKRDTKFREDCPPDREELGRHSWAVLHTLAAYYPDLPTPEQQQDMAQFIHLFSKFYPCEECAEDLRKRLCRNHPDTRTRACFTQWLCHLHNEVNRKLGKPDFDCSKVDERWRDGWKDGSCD
Assay: inhibitors of human ALR sulfhydryl oxidase, primary screen, biochemical, H2O2 detection, HRP-luminol luminescence, single point (AID 485317)
Details: purified ALR, DTT oxidation, stronger effect = higher value, concentration not given here

inhibition, -22% (inactive) and 98.8% (active):
O=C(Cn1c[n+](CC(=O)c2ccc([N+](=O)[O-])cc2)cn1)c1ccc([N+](=O)[O-])cc1

inhibition, active:
O=C(O)CC1=C(Nc2ccccc2)C(=O)N(c2ccccc2)C1c1ccc(Cl)cc1 (configuration not stated) 96.7%
Cc1ccc(S(=O)(=O)N2C3C=CC(C3)C2C(=O)O)cc1 (configuration not stated) 89.7%
CC(C)(C)C(=O)OCc1nc(-c2ccc(O)c(O)c2)cs1 99.4%
O=C(c1c(Cl)cccc1Cl)N1CCN(c2cccc3[nH]ccc23)CC1 98.9%
S=c1[nH]nc(/C=C/c2ccccc2)o1 83.4%
COc1cccc(N2CCN(c3ccc4nnc(CCC(=O)N5CCN(C)CC5)n4n3)CC2)c1 98.2%
C=CCSc1nnc(N2C(=O)C(O)=C(C(=O)c3ccco3)C2c2ccc(F)cc2)s1 (configuration not stated) 98%
CC[C@@H]1Cc2cc(O)ccc2C2=C1c1ccc(O)cc1C[C@H]2CC 97.9%
Cc1ccc(C2CC(=O)NC(SCC(=O)OCc3ccccc3)=C2C#N)o1 (configuration not stated) 98.4%
N#Cc1c(-c2cccs2)nc(SCC(=O)c2ccc(Br)cc2)[nH]c1=O 98.5%
CCOc1ccc(-n2c(SCC(=O)OC)nc3sc4c(c3c2=O)CCN(C)C4)cc1 99.2%
OCCn1c(-c2ccccc2)csc1=Nc1ccccc1 99%
COc1ccc(Br)cc1/C=N/Nc1ccc(Cl)c(C(=O)O)c1 96.9%

inhibition, inactive:
CCCS(=O)(=O)Nc1ccc(-c2cn3c(n2)SCC3)cc1 4.68%
Cc1ccc2c(c1)C(O)(CC(=O)c1cccnc1)C(=O)N2 (configuration not stated) -0.959%
CCOc1ccccc1NC(=O)CCc1nnc2ccc(NCc3ccco3)nn12 1.12%
Cc1c(NC(=O)CN(C)CC(=O)Nc2ccc(F)c(F)c2F)c(=O)n(-c2ccccc2)n1C -2.04%
Cn1cccc1C(=O)OCC(=O)c1ccc(Br)s1 0.737%
C/C(=N\NC(=O)c1cccnc1)c1ccc(-c2ccccc2)cc1 -25.7%
CCN(CC(=O)Nc1cccc(S(=O)(=O)N2CCCCC2)c1)Cc1ccccc1 -23.2%
CC(=O)C1=C(C)NC2=C(C(=O)CC(C)(C)C2)C1C (configuration not stated) -3.96%
O=C(O)c1ccc2c(c1)C(=O)N(c1ccc(/C=C/C(=O)c3ccccc3)cc1)C2=O 50.4%
Nc1cccnc1Sc1ccccc1 -14.3%
COc1cccc(C(O)Cc2nc3ccccc3n2C)c1OC (configuration not stated) 2.27%
CCOc1ccc(OCC(=O)OC(C)C(=O)NC2CCCCC2C)cc1 (configuration not stated) -1.89%
O=C(CCC(=O)c1ccccc1)NCc1cccc(C(F)(F)F)c1 -5.12%
Cc1ccc(S(=O)(=O)N2CCN(C)CC2)cc1 -6.86%
CC(=O)Nc1ccc(C(=O)Nc2cccc(S(=O)(=O)NC3=NCCC3)c2)cc1 -4.84%
OC(COCc1ccco1)CN1CCN(c2ccccc2)CC1 (configuration not stated) 74.6%
Cc1cc(N2C(=O)C(O)=C(C(=O)c3ccc(C)o3)C2c2ccc(OCc3ccccc3)cc2)no1 (configuration not stated) 38.2%
COc1ccc(Br)cc1/C=N/n1c(C)nnc1C -4.68%
COc1ccccc1N(CC(=O)Nc1ccc(C)cc1Cl)S(=O)(=O)c1cccs1 -3.47%
Cc1ccc(S(=O)(=O)N(C)C)cc1NC(=O)COC(=O)/C=C/c1cccs1 -0.0664%
CCCCc1ccc(NS(=O)(=O)c2cccc(C(=O)N3CCCN(C)CC3)c2)cc1 -4.55%
CCOc1ccc(C(=O)NCC(=O)N2CCN(c3ccc(C(F)(F)F)cn3)CC2)cc1 1.77%
CC(OC(=O)CNC(=O)c1ccco1)C(=O)Nc1ccc(Cl)cn1 (configuration not stated) -1.13%
O=C(N/N=C\c1ccc(Br)cc1)c1ccc(Cn2cccn2)o1 0.182%
CCC(CO)Oc1cc(NCc2ccccc2)c2ncn(C3CCCC3)c2c1 (configuration not stated) 15.4%
O=C(COc1coc(CN2CCN(c3ccccc3F)CC2)cc1=O)N1CCc2ccccc21 -0.38%
O=[N+]([O-])c1ccc(O)c(/C=N/Nc2ccccc2[N+](=O)[O-])c1 -10.4%
Cc1ccn(CCC(=O)N2c3ccccc3CC2C)n1 (configuration not stated) -7.69%
O=C(COC(=O)C1CCCO1)Nc1nc(-c2ccc(F)cc2)cs1 (configuration not stated) -4.39%
COc1ccccc1C(=O)NC(=O)COC(=O)c1ccco1 -0.0405%
Cc1nn(-c2ccccn2)c2c1C(c1ccncc1)C1=C(CC(C)(C)CC1=O)N2 (configuration not stated) 16%
CCN1C(=O)c2cccc3c(S(=O)(=O)Nc4ccccc4O)ccc1c23 -28.9%
O=[N+]([O-])c1cccc(S(=O)(=O)NCc2ccccn2)c1 -12.1%
CCOc1ncccc1C(=O)OCC(=O)c1c[nH]c2ccccc12 16.6%
COc1ccc(S(=O)(=O)N2CCOC23CCN(S(=O)(=O)c2ccc([N+](=O)[O-])cc2)CC3)cc1 0.209%
COc1ccc(C2NC(=O)c3ccccc3N2)cc1 (configuration not stated) 0.0966%
COc1ccc2c(c1)O/C(=C\c1ccccc1O)C2=O 0.703%
Nc1ccccc1Sc1cc(Cl)nnc1Cl 1.19%
Cc1ccc(NC(=O)Cc2nc(COC(=O)C(C)NS(=O)(=O)c3ccc(C)cc3)cs2)cc1 (configuration not stated) 14%
CCC1S/C(=N/N=C/c2ccco2)NC1=O (configuration not stated) -6.96%
Cc1cc(NC(=O)COC(=O)/C=C/c2ccc(C)o2)no1 -2.34%
O=C1CN(C(=O)COC(=O)/C=C/c2ccc(F)cc2)c2ccccc2N1 -2.48%
Cc1cc(C)cc(OCc2nnc(SCC(=O)Nc3ccccc3)o2)c1 5.24%
COC(=O)c1ccc(NC(=O)CSc2nnc(CNc3ccc(OC)cc3)n2C)cc1 -7.45%
COc1ccc(NS(=O)(=O)c2ccc(NC(C)=O)cc2)cc1OC -18.8%
CCOC(=O)CSc1nc(C)c(Oc2ccc(Cl)cc2Cl)c(=O)[nH]1 -20.9%
O=C(CNC(=O)c1n[nH]c2ccccc12)Nc1cc(Cl)ccc1Cl -1.04%
COc1ccc(Nc2ncnc3sc(C)cc23)cc1 7.07%
